# From PubChem BioAssay
# Unmarked numbers belong to inactive results. For some assays here: Results with a measured potency or affinity are listed apart. Active and inactive are the calls of the source. Unless noted, the rule behind the calls is not given here.
# Key:
# [1] = antimalarial activity against Dd2 strain (AID 2302;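 active = growth inhibition above 50% at the single 2 µM test dose, taken to imply half-maximal potency below 2 µM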;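 note: 0% = DMSO untreated growth and 100% = chloroquine plus artemisinin killed control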); details: P. falciparum Dd2 in RBCs, LDH growth readout, 72 h; at 2 µM; stronger effect = higher value
# [2] = HepG2 cytotoxicity, primary screen, cytotoxicity control for P. falciparum antimalarial project, cell-based, ATP luminescence (AID 2303;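 active = inhibition above 50%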;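 note: 0% = DMSO wells and 100% = digitonin-killed cells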); details: HepG2 viability, 24-48 h, at 10 µM, stronger effect = higher value
# [3] = target: L-lactate dehydrogenase (Plasmodium falciparum (isolate CDC / Honduras)) (UniProt Q27743); test: PfLDH activity inhibition – cell lysate, 3D7 strain, counter-screen for P. falciparum growth inhibition project (AID 2304);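 note: 0% = vehicle and 100% = reference inhibitor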; details: P. falciparum 3D7 crude extract, LDH APAD/NBT absorbance; at 2 µM; stronger effect = higher value
# Sequence of L-lactate dehydrogenase (Plasmodium falciparum (isolate CDC / Honduras)) (Q27743 whole entry, looked up): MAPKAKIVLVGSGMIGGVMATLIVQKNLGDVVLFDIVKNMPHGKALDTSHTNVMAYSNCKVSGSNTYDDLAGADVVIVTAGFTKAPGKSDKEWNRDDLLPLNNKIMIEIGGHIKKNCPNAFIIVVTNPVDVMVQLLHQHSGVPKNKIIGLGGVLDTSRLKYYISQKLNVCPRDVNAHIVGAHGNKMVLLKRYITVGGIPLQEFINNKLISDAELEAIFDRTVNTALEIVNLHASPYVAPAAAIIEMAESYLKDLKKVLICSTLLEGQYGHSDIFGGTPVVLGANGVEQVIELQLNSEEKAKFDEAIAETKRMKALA
# [4] = inhibition of 3D7 malaria parasite growth – strain 3D7 (AID 2306);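 note: 0% = DMSO wells and 100% = chloroquine plus artemisinin control wells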; details: P. falciparum 3D7 erythrocytic growth, LDH absorbance, 72 h; at 2 µM; stronger effect = higher value
# [5] = target: Calcium-dependent protein kinase 1 (Plasmodium falciparum (isolate 3D7)) (UniProt P62344); test: PfCDPK1 kinase inhibitors, biochemical, TCAMS library (AID 1159585; cut-off not given, nearly all actives have IC50 up to about 0.98 µM;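 note: inhibitors leave more ATP so luminescence rises with inhibition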); details: recombinant PfCDPK1, Kinase-Glo ATP depletion luminescence
# Sequence of Calcium-dependent protein kinase 1 (Plasmodium falciparum (isolate 3D7)) (P62344 whole entry, looked up): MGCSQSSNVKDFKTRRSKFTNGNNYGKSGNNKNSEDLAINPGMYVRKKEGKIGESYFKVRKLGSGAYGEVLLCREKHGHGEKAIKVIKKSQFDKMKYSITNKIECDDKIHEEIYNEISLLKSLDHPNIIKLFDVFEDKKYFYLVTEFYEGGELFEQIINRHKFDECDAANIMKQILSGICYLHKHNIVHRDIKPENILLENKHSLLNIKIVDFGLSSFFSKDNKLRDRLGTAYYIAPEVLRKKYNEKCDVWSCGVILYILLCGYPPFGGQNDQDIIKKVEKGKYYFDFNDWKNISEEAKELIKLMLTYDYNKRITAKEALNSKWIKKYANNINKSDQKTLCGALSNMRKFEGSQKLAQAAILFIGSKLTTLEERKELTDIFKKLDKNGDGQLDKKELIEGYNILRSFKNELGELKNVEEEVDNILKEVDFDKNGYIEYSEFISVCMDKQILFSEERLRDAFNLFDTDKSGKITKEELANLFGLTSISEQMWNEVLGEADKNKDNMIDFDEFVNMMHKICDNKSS
# [6] = target: Plasmodium falciparum protein kinase 6 (PK6, PF3D7_1337100) (UniProt Q8IDW1); test: PfPK6 kinase inhibitors, biochemical, TCAMS library (AID 1159586); details: recombinant PfPK6, Kinase-Glo ATP depletion luminescence
# Sequence of Plasmodium falciparum protein kinase 6 (PK6, PF3D7_1337100) (Q8IDW1 1-305): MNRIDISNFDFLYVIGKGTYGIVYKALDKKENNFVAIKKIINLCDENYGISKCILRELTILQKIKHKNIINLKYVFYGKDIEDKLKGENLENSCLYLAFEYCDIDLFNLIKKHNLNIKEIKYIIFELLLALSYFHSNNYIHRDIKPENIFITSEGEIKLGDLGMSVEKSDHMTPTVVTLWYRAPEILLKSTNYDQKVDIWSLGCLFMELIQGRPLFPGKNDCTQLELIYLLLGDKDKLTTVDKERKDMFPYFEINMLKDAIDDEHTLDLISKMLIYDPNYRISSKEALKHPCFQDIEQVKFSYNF
# [7] = target: Protein kinase 7 (PK7), Plasmodium falciparum 3D7 (PF3D7_0213400) (UniProt Q7YTF7); test: inhibition of Plasmodium PK7 catalytic activity – biochemical, TCAMS antimalarial set, Kinase-Glo luminescence (AID 1159587); details: recombinant PfPK7, Kinase-Glo ATP depletion luminescence
# Sequence of Protein kinase 7 (PK7), Plasmodium falciparum 3D7 (PF3D7_0213400) (Q7YTF7 1-343): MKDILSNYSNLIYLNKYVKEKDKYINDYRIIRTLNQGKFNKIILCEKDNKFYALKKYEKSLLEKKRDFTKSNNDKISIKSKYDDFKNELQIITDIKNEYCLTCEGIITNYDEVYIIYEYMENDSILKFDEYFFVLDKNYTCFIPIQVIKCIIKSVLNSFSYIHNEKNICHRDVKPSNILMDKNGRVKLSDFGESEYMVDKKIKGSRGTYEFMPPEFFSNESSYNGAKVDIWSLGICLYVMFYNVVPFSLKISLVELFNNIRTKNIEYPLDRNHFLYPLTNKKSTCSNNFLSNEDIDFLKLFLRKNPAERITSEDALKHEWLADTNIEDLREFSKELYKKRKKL
# [8] = target: Calcium-dependent protein kinase 4 (Plasmodium falciparum (isolate 3D7)) (UniProt Q8IBS5); test: PfCDPK4 kinase inhibitors, biochemical, TCAMS library (AID 1159588; cut-off not given, nearly all actives have IC50 up to about 0.91 µM); details: recombinant PfCDPK4, Kinase-Glo ATP depletion luminescence
# Sequence of Calcium-dependent protein kinase 4 (Plasmodium falciparum (isolate 3D7)) (Q8IBS5 whole entry, looked up): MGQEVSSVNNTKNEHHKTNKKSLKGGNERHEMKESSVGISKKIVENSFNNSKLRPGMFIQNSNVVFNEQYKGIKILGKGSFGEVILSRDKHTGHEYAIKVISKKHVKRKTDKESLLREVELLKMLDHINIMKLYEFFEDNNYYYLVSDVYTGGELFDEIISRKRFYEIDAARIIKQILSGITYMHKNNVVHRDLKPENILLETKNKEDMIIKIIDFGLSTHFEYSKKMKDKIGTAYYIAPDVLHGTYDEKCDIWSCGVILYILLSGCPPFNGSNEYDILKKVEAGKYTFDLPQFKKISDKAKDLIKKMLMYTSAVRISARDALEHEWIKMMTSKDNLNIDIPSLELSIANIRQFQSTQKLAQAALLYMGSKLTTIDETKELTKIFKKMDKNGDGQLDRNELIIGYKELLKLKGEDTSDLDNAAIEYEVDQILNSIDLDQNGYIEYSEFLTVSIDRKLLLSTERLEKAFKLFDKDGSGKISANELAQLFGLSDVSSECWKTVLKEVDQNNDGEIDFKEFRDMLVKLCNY
SMILES,growth inhibition [1],inhibition [2],inhibition [3] [%],growth inhibition [4],outcome [5],outcome [6],outcome [7],outcome [8]
CCC[C@@H]([C@@H](CC1CCCCC1)C(=O)N[C@H](C(=O)Nc1nccs1)[C@H](C)O)N(O)C=O,75% (active),-4%,-5,99% (active),inactive,inactive,inactive,inactive
COC(=O)c1cccc(CNCc2ccc(-c3cccc(-c4nc5c(C)cccc5[nH]4)c3)cc2)c1,84% (active),-7%,7,102% (active),inactive,inactive,inactive,inactive
COCCNCc1cccc(C#Cc2cc3ncnc(Nc4ccc(OCc5cccc(F)c5)c(Cl)c4)c3s2)n1,52% (active),35%,-4,99% (active),inactive,inactive,inactive,inactive
Oc1c(C(Nc2ccccn2)c2ccco2)cc(Cl)c2cccnc12 (stereo not given),65% (active),41%,1,87% (active),inactive,inactive,inactive,inactive
Cc1cccc2[nH]c(-c3ccc(-c4cccc(CNCc5ccc(S(C)(=O)=O)cc5)c4)s3)nc12,91% (active),31%,-3,100% (active),inactive,inactive,inactive,inactive
COc1ccc(C(=C(C)CC(C)C(=O)O)c2ccccc2)cc1 (stereo not given),-2%,6%,-8,95% (active),inactive,inactive,inactive,inactive
COc1nc2c(CCN3CC[C@H](NCc4cc(C#N)c5c(c4)CCO5)[C@H](O)C3)ccnc2cc1F,71% (active),31%,-9,99% (active),inactive,inactive,inactive,inactive
Nc1ncnc2nc(-c3ccc(F)cc3)cc(-c3ccc(NC(=O)c4ccccc4)cc3)c12,97% (active),-6%,0,100% (active),inactive,inactive,inactive,inactive
O=C(/C=C/c1ccc(Cl)c(Cl)c1)NCCCCCN1CCC(NC(=O)NCCc2ccccc2)CC1,7%,23%,2,100% (active),inactive,inactive,inactive,inactive
OC(CNCCCCCCNCC(O)c1ccc(Cl)c(Cl)c1)c1ccc(Cl)c(Cl)c1 (stereo not given),17%,99% (active),-5,90% (active),inactive,inactive,inactive,inactive
CCCC(=O)NC(c1ccc(C)cc1)c1ccc2cccnc2c1O (stereo not given),45%,52% (active),-4,88% (active),inactive,inactive,inactive,inactive
CN1CCCC1CCNCc1cccc(-c2cnc(N(C)C3CCCCC3)nc2)c1 (stereo not given),95% (active),98% (active),2,99% (active),inactive,inactive,inactive,inactive
c1cc(-c2ccc(CN3CCCCC3)cc2)cc(-c2nc3ccccc3[nH]2)c1,79% (active),39%,5,101% (active),inactive,inactive,inactive,inactive
Cc1cc(N[C@@H](CC(C)C)C(=O)Nc2ccccc2)nc(NCCc2ccc(F)cc2)n1,94% (active),8%,4,101% (active),inactive,inactive,inactive,inactive
CC(C)CNc1c2c(nc3cnn(-c4c5c(nc6cn[nH]c46)CCCC5)c13)CCCC2,-2%,7%,-5,100% (active),inactive,inactive,inactive,inactive
CC(C)CNC(=O)c1ccnc(-c2ccc(CNCCCc3ccccc3)cc2)c1,22%,12%,-3,99% (active),inactive,inactive,inactive,inactive
O=S(=O)(NC1CCN(c2ccnc3cc(Cl)ccc23)C1)c1ccc(C(F)(F)F)cc1 (stereo not given),98% (active),20%,2,100% (active),inactive,inactive,inactive,inactive
NC1=NC2(CCCCC2)N(OCCCCCCCCNc2nc(N)nc(N)n2)C(N)=N1,99% (active),44%,-5,96% (active),inactive,inactive,inactive,inactive
Cn1nc(-c2cccc(CNC3CCc4ccccc43)c2)c2cnc(NCCCN3CCCC3)nc21 (stereo not given),15%,29%,-2,99% (active),inactive,inactive,inactive,inactive
O=C(Nc1cccc(-c2cccc(-c3ccc(F)cc3)n2)c1)c1ccc([N+](=O)[O-])o1,42%,100% (active),4,99% (active),inactive,inactive,inactive,inactive

SMILES,growth inhibition [1],inhibition [2],inhibition [3] [%],growth inhibition [4],outcome [5],outcome [6],outcome [7],outcome [8]
O=C(C=Cc1ccc(F)cc1)N1CCN(S(=O)(=O)c2ccc(Cl)cc2)CC1,93% (active),10%,-2,91% (active),inactive,inactive,inactive,inactive
Oc1ccc(CCNc2nc(NCc3ccccc3-c3ccc(C(F)(F)F)cc3)nc(NC3CCNCC3)n2)cc1,2%,12%,4,97% (active),inactive,inactive,inactive,inactive
COc1ccc(C2CC(=O)C3=C(C2)NC(C)=C(C(=O)OC(C)C)C3c2ccc(O)cc2)cc1OC (stereo not given),98% (active),-1%,-3,99% (active),inactive,inactive,inactive,inactive
Oc1cccc(Nc2nc(NCc3ccccc3)c3ccccc3n2)c1,99% (active),21%,-7,95% (active),inactive,inactive,inactive,inactive
Cc1cc2c(cc1C(F)(F)F)N(C(=O)Nc1cc(OCCN(C(C)C)C(C)C)cc(C(F)(F)F)c1)CC2,86% (active),42%,-2,100% (active),inactive,inactive,inactive,inactive
Oc1cc(Nc2ccnc3cc(I)ccc23)ccc1F,99% (active),-6%,0,99% (active),inactive,inactive,inactive,inactive
Cn1c(=O)n(C)c2cc(CNCCNc3ccnc4cc(Cl)ccc34)ccc21,96% (active),17%,-1,101% (active),inactive,inactive,inactive,inactive
CN(C)CC(=O)N(Cc1ccc(Cl)c(Cl)c1)Cc1csc(-c2ccc(CNCc3ccccc3)cc2)n1,32%,30%,4,96% (active),inactive,inactive,inactive,inactive
O=C(/C=C/c1ccc(Cl)c(Cl)c1)NCCCCCN1CCC(NC(=O)Nc2ccc(OC(F)F)cc2)CC1,18%,33%,6,101% (active),inactive,inactive,inactive,inactive
COc1c(C2CCN(CCCCNC(=O)c3ccc(NC(=O)c4ccc(C#N)cc4)cc3)CC2)ccc2c1CCCC2,100% (active),81% (active),1,97% (active),inactive,inactive,inactive,inactive
CN1CCCc2ccc(NC(=O)c3cc(-c4ccc(Cl)cc4)cs3)cc2C1,40%,35%,-2,94% (active),inactive,inactive,inactive,inactive
CCN(CCCN1CCCCC1)c1cc(C)nc(Nc2ccc(C)cc2Br)n1,27%,49%,3,95% (active),inactive,inactive,inactive,inactive
COc1cccc2cc(C(=O)N[C@@H](CC(C)C)C(=O)Nc3cc(F)ccc3Br)oc12,45%,7%,-1,87% (active),inactive,inactive,inactive,inactive
O=C(C=Cc1ccc(Br)cc1)N1CCC(CCN2CCC(c3c[nH]c4ccccc34)CC2)CC1,24%,47%,2,98% (active),inactive,inactive,inactive,inactive
COCCNCc1ccc(-c2ccc3c(Nc4ccc(F)cc4Cl)ccnc3c2)o1,100% (active),22%,2,100% (active),inactive,inactive,inactive,inactive
NCC1CCCN1Cc1ccc(-c2cccc(-c3nc4ccc(C(F)(F)F)cc4[nH]3)c2)cc1 (stereo not given),97% (active),24%,1,99% (active),inactive,inactive,inactive,inactive
Cc1cc(O)c(CNC2CCCCC2)cc1C,95% (active),6%,-2,95% (active),inactive,inactive,inactive,inactive
CCc1cccc2c(C#N)cn(CC(=O)NCCc3ccccc3)c12,64% (active),1%,2,95% (active),inactive,inactive,inactive,inactive
Cc1ccccc1NC(=O)C1CSCN1C(=O)OCc1ccccc1 (stereo not given),-1%,8%,-1,91% (active),inactive,inactive,inactive,inactive
COc1ccc(-c2ccc(NC(=O)c3cccc(Cl)c3)cc2)cc1CN1CCN(C)CC1,33%,42%,-2,90% (active),inactive,inactive,inactive,inactive
